Reference: the supplement of paper PMC11417369
The full ranking holds about 25,000 sequences; the median of “ln(normalized median fluorescence intensity)” is about 9.7, and the highest 2% start at about 11. The list comes from a sample in which the highest values are over-represented; it also holds similar and randomly drawn sequences.

These sequences were tested on PfAP2-HC AP2 domain (GST-tagged) (assay: gcPBM binding intensity (ln(normalized median fluorescence intensity)); higher = stronger DNA binding).
Method in brief: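 Binding intensity is defined as the maximum Masliner-normalised natural-log median intensity across replicate spots for either probe orientation. It was measured on an Agilent 4 × 180k array of primer-extended double-stranded 36-bp intergenic genomic probes and negative controls, to which GST-tagged P. falciparum DNA-binding domains made in E. coli were applied for 1 h in 1× PBS with 1% milk, 0.2 mg/ml BSA, 0.5% salmon testes DNA and 0.03% Triton X-100. Detection was by Alexa488 anti-GST antibody and scanning at 488 nm.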

Sequence | gcPBM binding intensity (ln)
AATTGTAAATTGGGCACTTATAAAAATGAACAAATA [CACACA_negctrl_site1583] | 9.71
AAAAAACAGACATACACACACACACCCATATATATA [CACACA_site3392] | 10.8
TTATATTATAGACACACACACAAAAAAAAAAAAAAA [CACACA_site3816] | 10.1
AAAAAAAAAAAAAGCACACACACATATGCGTATATA [CACACA_site953] | 10.3
TAAGAAATAAATAGTACACACATAGACACAGACACA [CACACA_site4934] | 10.6
TCTATTTTTTATATGGTGCATTGTTCTTATTAATAT [GTGCAC_site9392] | 9.77
TATTAAATTATATAGACACACATTATATATATATAT [CACACA_site4345] | 9.78
TTTATTTATTAAGAATGTACATGTATTTGTTAAATA [XGTACX_site4465] | 9.4
GTAGAGCATAATAAAACACACACATACATACATATA [CACACA_site8217] | 10.4
AAAAAAAAAAGACACACACACACAAATACATACACA [CACACA_site6472] | 10.8
TACTTTTTTCCTATTATGTTTCTTATTTTTATAAAT [XGTACX_negctrl_site561] | 9.78
TATATATATATATAAACACACATAAATATAAATATA [CACACA_site1121] | 9.88
CACCCACCCAGACACACACACACACCCCCACCCATA [CACACA_site367] | 11.6
TATATATATGGACACACACACATATATATATATTTT [CACACA_site5409] | 10.3
CACCCATAAATATACACACGCACAACACAAAATAAA [CACACA_site2903] | 10.7
AAAAAATTTATAAAAGCACACAAAATAAAAAAAAAT [CACACA_site8420] | 9.78
ACATTCACAAAATTTTGTACACATATATATATATAT [XGTACX_site3518] | 9.96
TTGGATTTTCCATAATGTACACATAAAAGTGTTACA [XGTACX_site4544] | 9.4
CACGCGCACGAACACACACACACACGCATATAAATA [CACACA_site7103] | 11
AATAAGCTCACGTGTCGTACATTTTTTAAAACAACC [XGTACX_site4707] | 9.78
TTTTACTTAAGACACACACACACAAAAAAAAAAAAA [CACACA_site6573] | 10.8
ATTTATATGTGGAGCAGTACGCACTCTCACAATTAA [XGTACX_site7252] | 9.44

Sequence | gcPBM binding intensity (ln)
CGGTATTTTTTAATTTGTACGCATATACAATAATTA [XGTACX_site8603] | 9.54
AGATATAAGAAAAGCACACACACACTAGAAAAAAAA [CACACA_site5559] | 11
GATAACATAATATGTTGTACATAAAAATTTTTATCA [XGTACX_site1969] | 9.62
GGATATAACAGACACACACACACATATAAATATATT [CACACA_site7866] | 10.6
ATATAATATATATATAAACACACAAAAAAAATTATA [CACACA_site8434] | 9.97
AAAGATGATAAAATATGTACACACAGTTTATACATT [XGTACX_site8703] | 9.95
AAGCATACATCAAGCACACACACACCCACAGAGACA [CACACA_site4362] | 10.5
TCATAGTATAGACACACACACACACGCATATAAATA [CACACA_site6915] | 10.5
TATATAGGTATATATACACACAACGGTTATAAATAT [CACACA_site4759] | 9.94
ATACAATACAAAAACACACACAAAAAAAGAAAAGGA [CACACA_site2156] | 10.4
AACAAATACAGACACACACACACACCCAAAAAAAAA [CACACA_site515] | 10.9
TTAATATAAGCAAATACACACACACCGATATATATA [CACACA_site9269] | 11.1
TTCTTTAAAATATTATGTACACATTGCGAACAGTTT [XGTACX_site5418] | 9.76
TAATTTTTTTTTTTTTTTCATTCTTTTCCTTTGATT [CACACA_negctrl_site1365] | 9.22
ATAAATACTAGGCACACACACATATAGATTTATATA [CACACA_site7064] | 10.8
AATATGTGAATATAATCACACACAATACGGAAACAC [CACACA_site8875] | 10.7
TAGAATAATCCTTACACACACACACCCACGAATAAA [CACACA_site483] | 10.5
ATAATAAAAAAAAATGCACACATATATATATATATA [CACACA_site8766] | 9.8
ATATCTAAATATATTACACACAGATATCTTCCTATA [CACACA_site3701] | 9.87
GTCATATTAATATGTACACACATATTTATATTTATA [CACACA_site6798] | 9.83
TATAAATATACACCCACACACATATATAAATAAATA [CACACA_site7717] | 10.8
ATTCTTTTAAACAGTACACACACACCGATATATATA [CACACA_site8213] | 10.7
